Only a selection was taken, and the strongest signals are over-represented in it overall.

Experiment in all cases: glycan array binding signal (z-score within array); higher = stronger binding
Conditions in all cases: glycan notation: IUPAC condensed, linker removed

Experiment [1] concerns the target Fuc(a1-2)Gal(b1-3)GlcNAc(b1-3)[Fuc(a1-2)Gal(b1-3)GlcNAc(b1-6)]GalNAc. A digest of the protocol: (§1)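 From the Consortium for Functional Glycomics database, 3228 arrays were curated, keeping only those whose protein sequence was available. Binding is given as a within-array Z-score averaged across arrays sharing a protein sequence and across linkers. Negative Z-scores can be read as non-binding.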

Experiment [2] concerns the target Fuc(a1-2)Gal(b1-4)GlcNAc(b1-3)Gal(b1-4)GlcNAc. A digest of the protocol:
as §1

Experiment [3] concerns the target Fuc(a1-2)[Gal(a1-3)]Gal(b1-4)Glc. A digest of the protocol: as §1
For experiment [4], the target named is Fuc(a1-2)[Gal(a1-3)]Gal(b1-4)[Fuc(a1-3)]GlcNAc. A digest of the protocol:
as §1

In experiment [5] the target is Fuc(a1-2)[GalNAc(a1-3)]Gal(b1-3)GlcNAc(b1-6)GalNAc. The method, boiled down: as §1
Experiment [6] addresses Fuc(a1-2)[GalNAc(a1-3)]Gal(b1-4)Glc. A digest of the protocol: as §1
For experiment [7], the target named is Gal(a1-3)Gal(b1-4)[Fuc(a1-3)]GlcNAc. The method, boiled down: as §1
Another experiment addresses Gal(a1-4)GlcNAc. The method, boiled down:
as §1

The target of another experiment is Gal(a1-6)Glc. The method, boiled down: as §1
Experiment [8] addresses Gal(b1-3)GlcNAc(a1-6)Gal(b1-4)GlcNAc. The method, boiled down:
as §1

The target in experiment [9] is Gal(b1-3)GlcNAc(b1-3)Gal(b1-3)GlcNAc. The method, boiled down:
as §1

The target of experiment [10] is Gal(b1-3)GlcNAc(b1-3)Gal(b1-4)GlcNAc(b1-3)Gal(b1-4)GlcNAc(b1-2)[Gal(b1-3)GlcNAc(b1-3)Gal(b1-4)GlcNAc(b1-3)Gal(b1-4)GlcNAc(b1-6)]Man(a1-6)[Gal(b1-3)GlcNAc(b1-3)Gal(b1-4)GlcNAc(b1-3)Gal(b1-4)GlcNAc(b1-2)Man(a1-3)]Man(b1-4)GlcNAc(b1-4)[Fuc(a1-6)]GlcNAc. A digest of the protocol: as §1
The next experiment deals with Gal(b1-3)GlcNAc6S. The method, boiled down: as §1
The target in experiment [11] is Gal(b1-4)GlcNAc(b1-2)[Gal(b1-4)GlcNAc(b1-6)]Man(a1-6)[Gal(b1-4)GlcNAc(b1-2)Man(a1-3)]Man(b1-4)GlcNAc(b1-4)GlcNAc. The method, boiled down: as §1
For experiment [12], the target named is Gal(b1-4)GlcNAc(b1-3)Gal(b1-4)GlcNAc(b1-3)Gal(b1-4)GlcNAc(b1-2)Man(a1-3)[Gal(b1-4)GlcNAc(b1-3)Gal(b1-4)GlcNAc(b1-3)Gal(b1-4)GlcNAc(b1-2)Man(a1-6)]Man(b1-4)GlcNAc(b1-4)[Fuc(a1-6)]GlcNAc. A digest of the protocol:
as §1

Experiment [13] has as its target Gal(b1-4)GlcNAc(b1-3)Gal(b1-4)GlcNAc(b1-3)Gal(b1-4)GlcNAc(b1-2)[Gal(b1-4)GlcNAc(b1-3)Gal(b1-4)GlcNAc(b1-3)Gal(b1-4)GlcNAc(b1-6)]Man(a1-6)[Gal(b1-4)GlcNAc(b1-3)Gal(b1-4)GlcNAc(b1-3)Gal(b1-4)GlcNAc(b1-2)Man(a1-3)]Man(b1-4)GlcNAc(b1-4)[Fuc(a1-6)]GlcNAc. The method, boiled down:
as §1

Experiment [14] concerns the target Gal(b1-4)GlcNAc(b1-3)Gal(b1-4)GlcNAc(b1-3)Gal(b1-4)GlcNAc(b1-3)Gal(b1-4)GlcNAc(b1-2)Man(a1-3)[Gal(b1-4)GlcNAc(b1-3)Gal(b1-4)GlcNAc(b1-3)Gal(b1-4)GlcNAc(b1-3)Gal(b1-4)GlcNAc(b1-2)Man(a1-6)]Man(b1-4)GlcNAc(b1-4)GlcNAc. The method, boiled down:
as §1

The target in experiment [15] is Gal(b1-4)GlcNAc(b1-3)Gal(b1-4)GlcNAc(b1-3)Gal(b1-4)GlcNAc(b1-3)Gal(b1-4)GlcNAc(b1-2)Man(a1-3)[Gal(b1-4)GlcNAc(b1-3)Gal(b1-4)GlcNAc(b1-3)Gal(b1-4)GlcNAc(b1-3)Gal(b1-4)GlcNAc(b1-2)Man(a1-6)]Man(b1-4)GlcNAc(b1-4)[Fuc(a1-6)]GlcNAc. The method, boiled down: as §1
Experiment [16] has as its target Gal(b1-4)GlcNAc(b1-3)Gal(b1-4)GlcNAc(b1-3)Gal(b1-4)GlcNAc(b1-3)Gal(b1-4)GlcNAc(b1-2)[Gal(b1-4)GlcNAc(b1-3)Gal(b1-4)GlcNAc(b1-3)Gal(b1-4)GlcNAc(b1-3)Gal(b1-4)GlcNAc(b1-6)]Man(a1-6)[Gal(b1-4)GlcNAc(b1-3)Gal(b1-4)GlcNAc(b1-3)Gal(b1-4)GlcNAc(b1-3)Gal(b1-4)GlcNAc(b1-2)Man(a1-3)]Man(b1-4)GlcNAc(b1-4)[Fuc(a1-6)]GlcNAc. A digest of the protocol: as §1
Experiment [17] concerns the target Gal(b1-4)GlcNAc(b1-3)Gal(b1-4)GlcNAc(b1-3)Gal(b1-4)GlcNAc(b1-3)Gal(b1-4)GlcNAc(b1-3)Gal(b1-4)GlcNAc(b1-2)Man(a1-3)[Gal(b1-4)GlcNAc(b1-3)Gal(b1-4)GlcNAc(b1-3)Gal(b1-4)GlcNAc(b1-3)Gal(b1-4)GlcNAc(b1-3)Gal(b1-4)GlcNAc(b1-2)Man(a1-6)]Man(b1-4)GlcNAc(b1-4)GlcNAc. A digest of the protocol: as §1
For experiment [18], the target named is Gal(b1-4)GlcNAc(b1-3)Gal(b1-4)GlcNAc(b1-3)Gal(b1-4)GlcNAc(b1-3)Gal(b1-4)GlcNAc(b1-3)Gal(b1-4)GlcNAc(b1-2)Man(a1-3)[Gal(b1-4)GlcNAc(b1-3)Gal(b1-4)GlcNAc(b1-3)Gal(b1-4)GlcNAc(b1-3)Gal(b1-4)GlcNAc(b1-3)Gal(b1-4)GlcNAc(b1-2)Man(a1-6)]Man(b1-4)GlcNAc(b1-4)[Fuc(a1-6)]GlcNAc. The method, boiled down:
as §1

The target of experiment [19] is Gal(b1-4)GlcNAc(b1-3)Gal(b1-4)GlcNAc(b1-3)Gal(b1-4)GlcNAc(b1-3)Gal(b1-4)GlcNAc(b1-3)Gal(b1-4)GlcNAc(b1-2)[Gal(b1-4)GlcNAc(b1-3)Gal(b1-4)GlcNAc(b1-3)Gal(b1-4)GlcNAc(b1-3)Gal(b1-4)GlcNAc(b1-3)Gal(b1-4)GlcNAc(b1-6)]Man(a1-6)[Gal(b1-4)GlcNAc(b1-3)Gal(b1-4)GlcNAc(b1-3)Gal(b1-4)GlcNAc(b1-3)Gal(b1-4)GlcNAc(b1-3)Gal(b1-4)GlcNAc(b1-2)Man(a1-3)]Man(b1-4)GlcNAc(b1-4)[Fuc(a1-6)]GlcNAc. A digest of the protocol: as §1

Experiment [20] concerns the target Gal(b1-4)GlcNAc(b1-3)Gal(b1-4)GlcNAc(b1-3)Gal(b1-4)GlcNAc(b1-3)Gal(b1-4)GlcNAc(b1-3)Gal(b1-4)GlcNAc(b1-3)Gal(b1-4)GlcNAc(b1-2)Man(a1-3)[Gal(b1-4)GlcNAc(b1-3)Gal(b1-4)GlcNAc(b1-3)Gal(b1-4)GlcNAc(b1-3)Gal(b1-4)GlcNAc(b1-3)Gal(b1-4)GlcNAc(b1-3)Gal(b1-4)GlcNAc(b1-2)Man(a1-6)]Man(b1-4)GlcNAc(b1-4)GlcNAc. The method, boiled down:
as §1

B1: Gal 3C (Homo sapiens), P17931 (protein)
chain: YGAPAGPLIVPYNLPLPGGVVPRMLITILGTVKPNANRIALDFQRGNDVAFHFNPRFNENNRRVIVCNTKLDNNWGREERQSVFPFESGKPFKIQVLVEPDHFKVAVNDAHLLQYNHRVKKLNEISKLGISGDIDLTSASYTMI
For the molecule B1, the “glycan array binding signal (z-score)” value was -0.212 in experiment [1]; 1.07 in [2]; -0.106 in experiment [3]; -0.196 in [4]; -0.229 in [5]; -0.117 in experiment [6]. For the same molecule, the “glycan array binding signal (z-score)” value in experiment [7] was -0.259; with Gal(a1-4)GlcNAc, -0.295; in the experiment with Gal(a1-6)Glc, -0.222; in experiment [8], -0.269; in [9], -0.068; in experiment [10], 1.95. Moreover, the “glycan array binding signal (z-score)” value with Gal(b1-3)GlcNAc6S was -0.277; in [11] it was -0.222; in experiment [12], 4.24; in [13] it was 4.41; in [14], 5.03; in experiment [15], 4.24. Besides, the “glycan array binding signal (z-score)” value was found to be 4.44 in [16]; 4.06 in experiment [17]; 6.46 in experiment [18]; 6.39 in [19]; 4.39 in [20].

The values are drawn from the supplement of paper PMC8728848.
